# DAX1 inh: blocks DAX1 repression of SF-1 activated StAR promoter; HEK293T StAR-luciferase reporter, SF-1/DAX-1 repression relief; actives 1.1% (n = 370,000); inhibition, % at 6.8 µM;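 active means inhibition above the mean over all tested compounds plus 3 SD, cut at about 3.6% in these data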;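 further: higher inhibition means more luminescence from relief of DAX-1 repression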
# hgDAF-12 ag: agonists of H. glycines DAF-12 nuclear receptor; HEK293 GAL4-hgDAF12 UAS-luciferase reporter, agonist luminescence; normalized to butyrate control; activation, % at 6.8 µM; actives 1.8% (n = 370,000); AID 687014;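 active means activation above a cutoff set at the mean of all screened compounds plus 3 SD, cut at about 10% in these data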
# hcDAF-12 act: activators of H. contortus DAF-12 nuclear receptor. HEK293 hcDAF-12 lit1-tk-luc reporter, luminescence; 0% DMSO, 100% Δ7-dafachronic acid. activation, % at 6.8 µM. actives 1.4% (n = 370,000). AID 652067;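 active means activation above the mean of all tested compounds plus 3 SD, cut at about 5.5% in these data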
# Wnt act: activators of Wnt/beta-catenin signaling; actives 1.2% (n = 300,000); Wnt/beta-catenin reporter cell assay, activator, plate reader; activation, % at 9.35 µM; in the data active means activation above about 30%, passing the limit was not always enough; inconclusive means no clear call, values can overlap the other calls
# esBAF inh: inhibitors of esBAF chromatin remodeling in mouse ES cells; Bmi1-luciferase knock-in reporter, 24 h; 100% = twice the neutral-well signal; actives 2% (n = 350,000); reporter increase, % at 12.5 µM; in the data active means activation above about 40%; inconclusive means no clear call, values can overlap the other calls;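 further: a rise in the Bmi1 reporter signal indicates esBAF inhibition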
# ssDAF12 agonist: activates DAF-12 receptor from parasite S. stercoralis; actives 1% (n = 370,000); activation, % at 6.8 µM; HEK293 ssDAF-12/GRIP1 lit1-tk-luc reporter, luminescence; % of 3 µM dafachronic acid response; AID 652126;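 active means activation above the mean over all tested compounds plus 3 SD, cut at about 0.9% in these data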
# A number is an active result; i = inactive; ? = inconclusive; nt = no result shown. Only some compounds are listed: those with a hit (about 4.2% of all), similar ones and a draw of the others.
SMILES,DAX1 inh,hgDAF-12 ag,hcDAF-12 act,Wnt act,esBAF inh,ssDAF12 agonist
COc1ccc(N/C=C2/Sc3ccccc3NC2=O)cc1,i,i,i,i,53,i
COc1ccc(S(=O)(=O)N(C)C[C@@H]2OCCCC[C@H](C)Oc3ccc(NC(=O)Nc4c(C)noc4C)cc3C(=O)N([C@@H](C)CO)C[C@H]2C)cc1,nt,nt,nt,nt,i,nt
Nc1nnc(SCC(=O)c2ccc3ccccc3c2)s1,i,i,i,nt,52,1.1
Cc1ccc(S(=O)(=O)N2CCOCC2)cc1NC(=O)CSCc1c(C)noc1C,3.6,i,i,i,i,i
Cc1cc2c(SCC(=O)Nc3cccc(O)c3)ncnc2s1,i,i,6.4,i,i,1.4
Cc1cc(C(=O)COC(=O)C23CC4CC(CC(O)(C4)C2)C3)c(C)n1C,i,10.8,i,i,i,i
O=C(N[C@H]1C=C[C@H](CC(=O)N2CCc3ccccc3C2)O[C@@H]1CO)C1CC1,nt,nt,nt,nt,i,nt
Cc1cnc(C(=O)Nc2ccc(C(C)C)cc2)cn1,i,12,i,39,nt,i
O=C(N/N=C/c1ccncc1)c1ccc2c(c1)OCO2,i,11,i,i,i,i
Cc1noc(C)c1NC(=O)Nc1ccc2c(c1)CC(=O)N([C@H](C)CO)C[C@@H](C)[C@@H](CN(C)S(=O)(=O)c1cccs1)O2,nt,nt,nt,nt,i,nt
CNC[C@H]1Oc2ccc(NC(=O)CCN3CCOCC3)cc2C(=O)N([C@@H](C)CO)C[C@H]1C,nt,nt,nt,nt,i,nt
Cc1cccc(NC(=S)NCCc2ccccc2)c1C,i,i,i,i,i,i
CO[C@@H]1CN(C)C(=O)c2cc(NS(C)(=O)=O)ccc2OC[C@H](C)N(CCC(F)(F)F)C[C@H]1C,nt,nt,nt,nt,i,nt
CC(=O)c1ccc(OCc2ccccc2)c(C)c1O,i,i,i,31,69,i
C[C@H](CO)N1C[C@H](C)[C@@H](CN(C)Cc2ccc(Cl)c(Cl)c2)OCCCC[C@H](C)Oc2ccc(NS(=O)(=O)c3ccc(F)cc3)cc2C1=O,nt,nt,nt,nt,i,nt
Cc1ccc(C(=O)N2CCN(c3ccc(NC(=O)c4ccc(Br)o4)cc3)CC2)cc1,i,i,i,i,?,i
O=C(NCCc1ccccc1)c1c(O)c2ccccc2[nH]c1=O,i,i,i,i,50,i
Nc1ccccc1-c1nc2ccccc2[nH]1,4.0,11.4,i,55.0,i,i
O=C(Nc1cccc(-c2csc(Nc3ccccc3)n2)c1)c1ccccc1,i,i,i,i,57,i
C=CCn1c(C)cc(C(=O)CSc2nc3ccccc3o2)c1C,i,i,i,47.2,nt,i
Cc1nn(-c2cccc(Cl)c2)c(Cl)c1/C=N/NC(=O)c1cccs1,i,11,i,nt,nt,i
Cc1ccc(-c2cnc3c(c2)C(=O)N([C@H](C)CO)C[C@H](C)[C@H](CN(C)S(C)(=O)=O)O3)cc1,nt,nt,nt,nt,i,nt
COc1ccc(S(=O)(=O)N2CCOCC2)cc1NC(=O)c1ccc2c(c1)OCCO2,i,i,i,40,i,i
CNc1cncc(-c2c(OC)cccc2OC)n1,i,i,i,nt,i,i
CCOc1cccc(C(=O)Nc2cccc(-c3nnc(-c4ccc(C)cc4)o3)c2)c1,i,i,i,nt,i,i
SMILES,DAX1 inh,hgDAF-12 ag,hcDAF-12 act,Wnt act,esBAF inh,ssDAF12 agonist
Clc1ccccc1CSc1cc2c(nn1)-c1ccccc1CC2,i,11.1,i,nt,88.1,i
O=C(OCC(=O)N1CCOCC1)c1ccc2ccccc2c1O,i,i,i,42.5,?,i
CC(C)n1nnnc1SCC(=O)c1ccc2c(c1)OCCO2,i,i,i,i,46.7,i
Cc1cccc(N2CCN(C(=O)c3ccc4nc(N5CCCCC5)sc4c3)CC2)c1C,i,i,i,i,61.2,i
CCc1ccc(NC(=O)c2n[nH]c(=O)c3ccccc23)cc1,i,i,i,i,59.7,i
CC=Cc1ccc2n(c1=O)C[C@@H]1N[C@H]2[C@H](C(=O)NC2CCCCC2)[C@H]1CO (mixture of isomers),nt,nt,nt,nt,i,nt
COc1ccc2cc(C(=O)NCCCN3CCCC3=O)[nH]c2c1,i,i,6.2,i,i,i
O=C(CC1CC1)Nc1ccc2c(c1)[C@@H]1C[C@@H](CC(=O)NC3CCCC3)O[C@H](CO)[C@@H]1O2,nt,nt,nt,nt,i,nt
Clc1cc(Cl)c2nc(N3CCCCC3)sc2c1,i,i,i,60,53,i
O=[N+]([O-])c1ccccc1N/N=C/c1ccccc1,i,i,i,i,44.5,i
COc1cccc(NC(=O)Nc2ccc3c(c2)C(=O)N(C)[C@H]2CC[C@H](CC(=O)NCCc4ccccc4)O[C@@H]2CO3)c1,nt,nt,nt,nt,i,nt
CN(C)CC(=O)N[C@@H]1CC[C@@H](CCn2cc(CN(C)C)nn2)O[C@@H]1CO,nt,nt,nt,nt,i,nt
COc1ccc(CNC(=O)C[C@@H]2CC[C@H](NS(=O)(=O)c3cccc(OC)c3)[C@H](CO)O2)cc1,nt,nt,nt,nt,i,nt
COc1ccccc1C(=O)Nc1cccc(NC(C)=O)c1,i,i,i,nt,i,i
C[C@H](CO)N1C[C@H](C)[C@@H](CN(C)Cc2ccc(Oc3ccccc3)cc2)Oc2ccc(NS(=O)(=O)c3cn(C)cn3)cc2C1=O,nt,nt,nt,nt,i,nt
COc1ccccc1C1CC(c2ccccc2)=NN1S(=O)(=O)c1ccccc1 (stereo not given),i,11,i,i,i,i
CC(C)C#Cc1ccc2c(c1)O[C@@H](CN(C)S(C)(=O)=O)[C@H](C)CN([C@@H](C)CO)S2(=O)=O,nt,nt,nt,nt,i,nt
Cc1ccc(-c2nc(C#N)c(NCCc3ccccn3)o2)cc1,i,i,i,nt,52.2,i
O=c1[nH]c(-c2ccc(-c3cccc(Cl)c3)o2)nc2ccccc12,i,i,i,?,58,i
O=C1NC(=S)SC1=Cc1cccs1,i,i,i,i,i,i
C/C(=N\Nc1nc(C(=O)O)cs1)c1ccccc1,i,i,i,i,nt,i
O=C(NCc1ccc(F)cc1)[C@H]1[C@H](CO)[C@H]2Cn3c(cccc3=O)[C@@H]1N2C(=O)Cc1ccccn1,nt,nt,nt,nt,i,nt
Cn1c(C(=O)c2ccccc2[N+](=O)[O-])nc2ccccc21,i,i,5.8,i,nt,i
COc1ccc(NC(=O)c2cccc(OC(F)F)c2)cc1Cl,i,10.9,i,nt,57.3,i
COc1ccc(NC(=O)N(C)C[C@H]2Oc3ccc(NC(=O)Nc4ccc(F)cc4)cc3CC(=O)N([C@H](C)CO)C[C@@H]2C)cc1,nt,nt,nt,nt,i,nt
SMILES,DAX1 inh,hgDAF-12 ag,hcDAF-12 act,Wnt act,esBAF inh,ssDAF12 agonist
CC(C)(C)C(=O)[C@H]1[C@H](c2ccccc2)[C@@]2(N=C(c3ccccc3)OC2=O)C2c3ccccc3C=NN21 (stereo not given in full),i,i,i,i,47,i
C[C@@H]1CN([C@@H](C)CO)C(=O)c2cc(C#Cc3ccc(F)cc3)cnc2O[C@@H]1CN(C)C,nt,nt,nt,nt,i,nt
CNC[C@@H]1Oc2ccc(NC(=O)NC3CCCCC3)cc2C(=O)N([C@H](C)CO)C[C@H]1C,nt,nt,nt,nt,i,nt
Cc1noc(C)c1S(=O)(=O)N(C)C[C@@H]1OCCCC[C@H](C)Oc2ccc(NC(=O)Nc3ccc(C(F)(F)F)cc3)cc2C(=O)N([C@H](C)CO)C[C@@H]1C,nt,nt,nt,nt,i,nt
COc1cc(C(=O)Nc2ccc(S(=O)(=O)N(C)c3ccccc3)cc2)cc(OC)c1OC,i,i,i,i,nt,i
CC(C)C#Cc1cnc2c(c1)C(=O)N([C@H](C)CO)C[C@@H](C)[C@@H](CN(C)C(=O)c1ccccc1F)O2,nt,nt,nt,nt,i,nt
Cc1ccnc(NC(=O)CCCNC(=O)c2ccc(Cl)cc2)c1,4.0,i,i,i,?,i

# Screening data from PubChem.
